From PubChem BioAssay
CHX counter-1: counter-screen for Shiga toxin inhibitors: cycloheximide protein synthesis inhibition | max response, % | cell reporter, cycloheximide protein synthesis inhibition counterscreen | 12% of 300,000 active; in the data active = max response mostly above about 13%, no sharp cut-off; inactive = mostly below about 14%; also: read at 38.3 µM for the half of the compounds with a filed dose
Pf growth 48h: P. falciparum growth inhibition at 48 hours (one generation); Potency, µM (top dose mostly 28.7 µM), usual class: inhibitors; AID 504832; P. falciparum luciferase growth in erythrocytes, 48 h; 5.9% of 310,000 active
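Luminescence readout; reporter = integrated firefly luciferase in P. falciparum. RBC culture at 2% hematocrit, 0.1% parasitemia final, 37 C/5% CO2; decreased signal taken as growth inhibition.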
NS1 function inh: influenza NS1 inhibition; Potency, µM (series often up to 46.1 µM); 0.4% of 270,000 active; AID 2326; calls by dose curve; also: actives are rising curves; nearly all actives have a fitted effect of over 50% in size
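A cell-based growth assay was used: compounds that relieve NS1-induced slow growth of budding yeast raise OD600. Assay medium was yeast nitrogen base with ammonium sulphate and -URA supplement, pH 6.0, with 2% galactose.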
Pf growth 96h: P. falciparum growth inhibition at 96 hours; P. falciparum luciferase reporter growth, 96 h; Potency, µM (doses to about 28.7 µM), usual class: inhibitors; 6.9% of 320,000 active; AID 504834
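Plates of compound plus infected erythrocytes (2% hematocrit, 0.05% parasitemia final) incubate 96 hours, 37 C, 5% CO2. Detection reagent added; reduced luminescence from the parasites' luciferase reporter flags inhibition.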
Shiga inhibitor: Shiga toxin inhibition; Vero cells, Shiga toxin protein synthesis inhibition reporter; inhibition, % at 38.7 µM; 9.2% of 290,000 active; in the data active = inhibition mostly above about 28%, no sharp cut-off; inactive = mostly below about 43%
Giardia FBPA inh: blocks Giardia fructose-bisphosphate aldolase activity. purified Giardia FBPA. A8B2U2. Potency, µM (top dose mostly 59.6 µM), actives largely listed as inhibitors. 0.71% of 290,000 active; also: nearly all actives have a fitted effect of over 55% in size
Target sequence (A8B2U2 whole entry, looked up): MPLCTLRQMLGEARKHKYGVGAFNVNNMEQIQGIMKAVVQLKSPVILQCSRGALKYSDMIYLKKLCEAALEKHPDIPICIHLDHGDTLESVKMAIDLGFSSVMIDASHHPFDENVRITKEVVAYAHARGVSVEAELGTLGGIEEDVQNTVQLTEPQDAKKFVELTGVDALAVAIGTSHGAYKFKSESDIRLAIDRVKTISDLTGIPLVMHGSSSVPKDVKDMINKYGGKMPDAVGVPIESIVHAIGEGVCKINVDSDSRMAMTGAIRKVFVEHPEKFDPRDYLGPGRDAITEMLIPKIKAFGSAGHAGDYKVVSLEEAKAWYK
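Giardia FBPA (40 nM reagent) was preincubated 10 min at RT with compound (up to 57.5 uM final), then substrate plus GAPDH/TPI/NAD/arsenate coupling system with diaphorase/resazurin was added; resorufin fluorescence (525/598 nm) was read after 20 min.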
CHX counter-2: protein synthesis counter-screen activity for Shiga toxin hits. shares compounds with Shiga inhibitor. Cycloheximide counterscreen, protein synthesis reporter, Shiga toxin assay. Potency, µM (top dose mostly 38.3 µM), most hits filed as activators. 3% of 510 active. AID 2318; calls by dose curve
Numbers stand for hits; – = inactive; ? = inconclusive; · = no result shown; + = active, no number; [ ] = remark or other dose. Hits are enriched below; roughly 21% of the tested compounds scored in any of these assays. Unless noted, calls follow the shape of the dose curve; as a rule, active = well fitted curve in the direction sought with a large enough effect; inconclusive = small, poorly fitted or top-dose-only effect, or another doubt; inactive = no such curve, though single readings can be large; an effect the other way counts as inactive or inconclusive.

SMILES	CHX counter-1	Pf growth 48h	NS1 function inh	Pf growth 96h	Shiga inhibitor	Giardia FBPA inh	others
COc1cccc(C(=O)COC(=O)c2ccc(NC(C)=O)cc2)c1	16	–	–	–	–	–
COc1ccc(C(=O)c2c(C)oc3ccc(O)cc23)c(OC)c1	–	–	–	–	–	–
CCOc1ccc(N(CC(=O)NC2CCCCC2)S(=O)(=O)c2ccccc2)cc1	–	?	–	–	–	–
Cc1ccccc1-c1nc(Cc2ccc(Cl)cc2)no1	25	–	–	–	–	–
CC(=O)Nc1ccc(/C=C(\C#N)C(=O)NCc2ccccc2)cc1	–	–	–	–	–	–
Cc1ccc(OCCC(=O)OCC(=O)Nc2ccc3c(c2)OCO3)cc1	·	–	·	–	·	·
COc1ccccc1NC(=O)c1cnc2n(c1=O)CCS2	–	–	–	?	–	–
COc1ccc(C(=O)NC(=S)N2CCCC2)cc1	–	–	–	13.1µM	–	·
CCOc1cc(CNC2CCCC2)c(Cl)cc1OCC(=O)Nc1ccccc1	–	10µM	–	–	–	–
O=[N+]([O-])c1ccc(N/N=C/c2ccc(O)c(O)c2O)c(S(=O)(=O)N2CCOCC2)c1	–	?	–	–	–	10µM
CCOc1ccc(NC(=O)CCNC(=O)c2ccco2)cc1	19	–	–	–	–	–
O=C(CSc1nc2ccccc2c(=O)n1-c1ccccc1F)Nc1ccc2c(c1)CCC2	–	?	?	?	–	–
O=C(Nc1ccncc1)c1cc(-c2ccccn2)nc2ccccc12	–	–	·	?	–	–
CCc1cccc(NS(=O)(=O)c2c(C)nc3scc(C)n3c2=O)c1	–	?	–	?	–	–
COc1ccc(Cl)cc1NC(=O)C1Cc2cc(S(=O)(=O)N3CCCC3)ccc2N1C(C)=O (stereo unspecified)	–	–	–	?	–	·
Cc1cccc(/C=N/NC(=O)Cc2cccs2)c1	33	–	–	–	72	–
CSc1ccc(CCNC(=O)CN2C(=O)c3cccnc3Oc3ccc(C)cc32)cc1	–	–	–	–	–	–
CCOC(=O)COc1c(OC)cc(Cl)cc1C1Nc2ccccc2C(=O)N1c1cccc(C)c1 (stereo unspecified)	–	?	?	?	–	–
Cc1cc(C)nc(SCc2nnc(SCC(=O)Nc3ccc(C)c(C)c3)n2Cc2ccco2)n1	–	?	–	13µM	–	–
CC1CC1C(=O)Nc1cc(S(=O)(=O)N2CCOCC2)ccc1N1CCCC1 (stereo unspecified)	–	–	·	–	–	–
Cc1nc2c3cnn(-c4ccccc4)c3ncn2n1	21	?	–	?	34	–
O=C(NC1=C(Nc2ccc(F)cc2)C(=O)c2ccccc2C1=O)c1ccc(Cl)cc1	16	0.52µM	–	0.37µM	+	?
NCCCC[C@H](NC(=O)[C@H](CS)NC(=O)[C@@H](N)Cc1cnc[nH]1)C(=O)N[C@@H](Cc1ccccc1)C(=O)N[C@@H](Cc1c[nH]c2ccccc12)C(=O)N[C@@H](Cc1c[nH]c2ccccc12)C(=O)O	–	·	·	·	–	–
COc1ccccc1CN(CC(=O)NCc1ccc2c(c1)OCO2)C(=O)c1ccc2c(c1)OCCO2	–	–	–	9.28µM	–	–
O=S(=O)(c1ccc2nc(COc3ccc(Cl)cc3Cl)[nH]c2c1)N1CCOCC1	14.5	·	–	–	–	–
SMILES	CHX counter-1	Pf growth 48h	NS1 function inh	Pf growth 96h	Shiga inhibitor	Giardia FBPA inh	others
COc1cccc(C(=O)N2CCC(C(=O)N3CCN(C)CC3)CC2)c1	–	–	–	–	–	–
O=C(CNC(=O)N1CC(=O)Nc2ccccc21)Nc1cc(Cl)ccc1Cl	–	–	–	–	–	–
CN(C)C(=O)c1nnsc1Sc1ccc(Cl)cc1	25.9	–	·	–	50.8	–
Cc1ccc2oc(C(=O)N3CCC(O)(c4cccc(C(F)(F)F)c4)CC3)c(C)c2c1	42.7	–	–	–	63.2	–
COc1ccc(N(CC(=O)N/N=C/c2ccc3c(c2)OCO3)S(=O)(=O)c2ccc(NC(C)=O)cc2)cc1	–	13µM	·	?	–	–
COc1cc(C(=O)OCC(=O)N2CCCCC2C)cc(NC(=O)c2cccs2)c1OC (stereo unspecified)	–	0.117µM	·	?	–	–
COc1ccc(C(=O)OC2CC3CC[C@H](C2)N3C(C)=O)cc1OC (stereo partly specified)	·	·	·	·	·	–
O=c1[nH]c(=O)n(-c2ccccc2)c(O)c1/C=C1/C(c2ccccc2)=Nc2ccccc21	48	?	–	9.3µM	30	–
COc1cccc(/C=C2\SC(=S)N(CCC(=O)NCCc3ccc(O)cc3)C2=O)c1	–	?	–	?	–	–
Cc1cc(C)c2nc(N3CCC(C(=O)N4CCN(C(=O)c5ccco5)CC4)CC3)sc2c1	–	·	–	?	–	–
COc1ccc(C(=O)CC(=O)C(=O)Nc2ccc(C)cc2Cl)cc1	–	·	–	–	22	–	CHX counter-2=–
O=S(=O)(c1ccc(SCc2cccc(Cl)c2)nc1)N1CCCC1	·	–	·	–	·	·
Cc1ccccc1-c1nn(-c2ccccc2)cc1C(=O)NCC(c1ccco1)N1CCCC1 (stereo unspecified)	·	?	·	–	·	·
O=c1c2cnn(-c3ccccc3)c2nc(-c2cccs2)n1-c1ccc(Cl)cc1	–	?	–	?	–	–
Cc1cc(C(=O)NCCc2ccc(Cl)cc2)c2ccccc2n1	–	–	–	–	–	–
Cn1nnnc1SCC(=O)N1CCc2ccccc21	–	–	–	–	–	–
Cc1ccc(NC(=O)NCc2ccc3c(c2)OCO3)cc1C	23.4	–	–	–	42.9	–
COc1ccc(C(=O)O/N=C2\CCCc3nonc32)cc1	–	–	–	–	–	–
CCOc1ccccc1NC(=O)c1cccc(S(=O)(=O)N(Cc2ccccc2)c2ccccc2OC)c1	–	–	–	2.6µM	–	–
CC1(C)CC(NC(=O)c2ccc(Cl)c(S(=O)(=O)N(Cc3ccccc3)c3ccccc3)c2)CC(C)(C)N1	·	5.2µM	·	7.4µM	·	·
Cn1nnc(NC(=O)c2cccc(OCc3ccccc3)c2)n1	–	?	–	–	–	–
Cc1cc(C(=O)CSc2nncs2)c(C)n1-c1ccc2c(c1)OCO2	26.1	?	–	·	62.2	–
CCCCNC(=S)N/N=C/c1ccc(OCC(=O)Nc2c(C)cc(C)cc2C)c(OC)c1	–	–	–	–	–	–
Cc1ccccc1N1CCN(C2CCCN(C(=O)c3cc[n+]([O-])cc3)C2)CC1 (stereo unspecified)	–	–	–	?	–	·
C=CC[C@@H]1C=C[C@H](O/N=C\[C@@H](C)[C@H](OCc2ccccc2)C(C)C)[C@H](CO)O1	·	·	·	·	·	–[12.9 µM]
SMILES	CHX counter-1	Pf growth 48h	NS1 function inh	Pf growth 96h	Shiga inhibitor	Giardia FBPA inh	others
C=C(NCc1ccccc1)c1ccccc1O	·	–	·	–	·	·
O=C(Nc1cccs1)Nc1ccc(F)cc1F	20	–	–	?	–	–
Cc1ccc(C)c(OCC(=O)N/N=C/c2c(C)nn(-c3ccccc3)c2Cl)c1	–	–	–	·	–	–
O=C(c1ccc(S(=O)(=O)Cc2ccccc2F)c([N+](=O)[O-])c1)N1CCCCCC1	–	?	·	?	–	–
Cc1cc(C)nc(N/N=C/c2sccc2C)n1	26	–	–	?	77	–
COc1ccc(C(=O)[C@]2(C)C=C(c3ccc(OC)cc3)[C@H](C)C2)cc1	·	·	·	·	·	–
CCC(=O)C1CCCN(C(=O)CCc2nnc(C3(c4ccc(Cl)cc4)CCC3)o2)C1 (stereo unspecified)	57	–	–	–	80	·
